Compound activity as filed in PubChem.
TLR9-MyD88 block: blocks human TLR9 binding to MyD88 | Q9NR96+Q99836 | CHO BLA complementation TLR9-MyD88, CCF4 FRET ratio | inhibition, % at 4.98 µM | actives 0.21% (n = 340,000) | AID 504734;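 active means inhibition above the mean over all tested compounds plus 3 SD, cut at about 21% in these data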
NOD2 RIPK2 PPI: blocks binding of human NOD2 to RIPK2; O43353; CHO BLA complementation NOD2-RIPK2, CCF4 ratio; inhibition, % at 4.98 µM; actives 0.38% (n = 360,000); in the data active means inhibition above about 21%
HSF1 inh: HSF1 inhibition; NIH3T3-HGL HSE-luciferase, MG132-induced, luminescence 8 h; active compounds read low; activity change, negative = inhibition, % at 7.5 µM (by protocol); actives 0.77% (n = 300,000); AID 2098;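 active means more than half of replicate wells show activity change below -50%, luminescence cut by over half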;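 further: luciferase reports HSF-1 transcriptional activity via heat shock element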
TLR4 MyD88 comp: TLR4-MyD88 interaction inhibition in cells | O00206+Q99836 | HeLa CL3-4 TLR4/MyD88 BLA complementation, FRET ratio | inhibition, % at 8.4 µM | actives 0.18% (n = 200,000); in the data active means inhibition above about 25%
Target sequence (O00206 whole entry, looked up): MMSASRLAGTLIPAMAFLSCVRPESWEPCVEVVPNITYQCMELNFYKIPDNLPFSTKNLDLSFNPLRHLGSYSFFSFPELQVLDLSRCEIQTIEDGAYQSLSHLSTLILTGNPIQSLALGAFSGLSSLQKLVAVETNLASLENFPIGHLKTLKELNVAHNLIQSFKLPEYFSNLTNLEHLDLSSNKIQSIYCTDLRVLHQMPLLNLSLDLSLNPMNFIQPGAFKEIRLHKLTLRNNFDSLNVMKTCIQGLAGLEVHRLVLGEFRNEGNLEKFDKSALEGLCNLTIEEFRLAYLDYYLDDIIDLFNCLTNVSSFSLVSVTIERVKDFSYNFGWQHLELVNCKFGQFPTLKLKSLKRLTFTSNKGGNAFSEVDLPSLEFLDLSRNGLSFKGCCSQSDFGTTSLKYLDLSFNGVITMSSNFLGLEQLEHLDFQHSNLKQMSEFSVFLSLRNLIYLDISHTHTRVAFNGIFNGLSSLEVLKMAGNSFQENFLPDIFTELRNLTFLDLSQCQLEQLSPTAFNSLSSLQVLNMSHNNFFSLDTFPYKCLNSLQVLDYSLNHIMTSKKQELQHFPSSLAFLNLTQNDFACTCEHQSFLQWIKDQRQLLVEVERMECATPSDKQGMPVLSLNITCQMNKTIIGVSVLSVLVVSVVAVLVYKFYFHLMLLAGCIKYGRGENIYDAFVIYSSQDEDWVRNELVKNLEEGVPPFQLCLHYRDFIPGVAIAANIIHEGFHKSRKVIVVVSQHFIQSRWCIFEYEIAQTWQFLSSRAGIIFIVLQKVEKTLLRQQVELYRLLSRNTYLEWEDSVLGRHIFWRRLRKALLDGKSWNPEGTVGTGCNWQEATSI
Target sequence (Q99836 whole entry, looked up): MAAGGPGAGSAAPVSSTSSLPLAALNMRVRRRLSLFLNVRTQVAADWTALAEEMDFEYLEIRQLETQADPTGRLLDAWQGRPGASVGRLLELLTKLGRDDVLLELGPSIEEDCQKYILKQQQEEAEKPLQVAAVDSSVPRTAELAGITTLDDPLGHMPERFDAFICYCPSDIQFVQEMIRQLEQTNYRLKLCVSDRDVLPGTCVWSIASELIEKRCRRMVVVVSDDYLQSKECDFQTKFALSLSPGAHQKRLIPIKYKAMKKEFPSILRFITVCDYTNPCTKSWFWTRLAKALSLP
HSF-1 act: increases HSF-1 driven luciferase reporter signal; actives 1.7% (n = 300,000); activation, % at 9 µM; AID 504408; NIH3T3-HGL HSF-1 luciferase reporter, MG132, 8 h; 100% = twice DMSO control signal;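 active means mean replicate activation of at least 50% with a set share of replicates each reaching 50%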
Hits are given with their value; 0 = inactive; - = no result shown. Only some compounds are listed: those with a hit (about 2.4% of all), similar ones and a draw of the others.

SMILES	TLR9-MyD88 block	NOD2 RIPK2 PPI	HSF1 inh	TLR4 MyD88 comp	HSF-1 act
C=C(C)CN(CC)c1nc(N)c(C#N)c(CC#N)c1C#N	0	0	0	0	75
Cn1cc([N+](=O)[O-])c(C(=O)Nc2nccs2)n1	0	0	0	0	77
OC[C@@H]1CN(CCN2CCOCC2)C[C@H](n2cnc3c(NC4CCC4)ncnc32)O1	-	0	-	-	-
N/C(Cc1ccc(Cl)cc1Cl)=N\OC(=O)c1ccccc1F	0	0	0	0	68.2
CC(=O)N(/N=C1\Sc2ccccc2C1=O)c1ccc(C)cc1C	0	0	-86	0	0
Cc1cc(C)cc(OCC(=O)Nc2nc(-c3cccnc3)cs2)c1	0	0	-58.6	-	0
CN(C)N1C(N)=C(C#N)C(c2ccc3c(c2)OCO3)C2=C1CCCC2=O (centres undefined)	0	0	0	-	0
Nc1nc(Nc2cccc(F)c2)nc2ccccc12	0	0	0	0	56
COCCCNC(=O)Cn1ccc(N)nc1=O	0	0	-	-	-
O=C(O)CCCNC(=O)/C(=C\c1ccccc1F)NC(=O)c1ccccc1	0	0	0	0	0
CCN(CCNC(=O)C1CCC(=O)N1Cc1ccc(C)cc1)c1ccccc1 (centres undefined)	0	0	0	0	0
Cc1cc(C)c(C)c(S(=O)(=O)N2CCN(C(=O)c3ccccn3)CC2)c1C	0	0	-	-	-
COc1ccc(NC(=O)N(C)C[C@@H]2OCc3cnnn3CCCC(=O)N([C@@H](C)CO)C[C@H]2C)cc1	0	0	-	-	-
C=CC(=O)Oc1ccc(N2Cc3ccccc3C2=O)cc1	-	0	0	-	70
CCN(CC)c1ccc([N+](=O)[O-])cc1C(=O)N1CCOCC1	0	0	0	0	55
COc1cccc(NC(=O)CSc2nc3c([nH]c4ccccc43)c(=O)n2C)c1	0	0	0	0	95
O=C(NCc1ccco1)c1sc2ccccc2c1Cl	0	0	0	0	66
COc1ccc(NC(=O)c2cc3ccccc3oc2=O)cc1	0	0	-	-	-
CCn1c(-c2ccsc2)nc2c1c(=O)[nH]c(=O)n2Cc1ccccc1	0	0	0	0	56
CC(C)OC(=O)c1ccccc1C(=O)c1ccc(N)c([N+](=O)[O-])c1	0	0	0	0	0
CCOC(=O)N/N=C\c1ccc(C)s1	0	0	-79	0	0
COc1ccc(NC(=O)CNc2cc(C)ccc2C)cc1S(=O)(=O)N1CCOCC1	0	0	-	-	-
CC(NC(=O)/C=C/c1ccco1)c1nc2ccccc2n1Cc1ccccc1F (centres undefined)	0	0	0	0	64.8
COc1ccc(-c2cc3ccc(OCC(C)=O)cc3oc2=O)cc1	0	0	0	-	62
COC(=O)/C(=C1/Oc2ccc(C(C)(C)C)cc2S1)C(F)(F)F	0	0	0	0	0
SMILES	TLR9-MyD88 block	NOD2 RIPK2 PPI	HSF1 inh	TLR4 MyD88 comp	HSF-1 act
COCCOC(=O)C1=C(C)NC(=O)NC1c1cccc2ccccc12 (centres undefined)	0	0	0	-	0
O=c1oc(=S)oc2c1[C@H](c1ccc(Cl)cc1)O[C@H](C1CC1)C2	-	0	-	-	-
Cc1ccc(C2=NN(C(=O)c3cccs3)C(c3ccccc3O)C2)cc1 (centres undefined)	0	0	0	0	80
COc1ccc(Nc2nc(N)nc(CSc3nc(C)cc(C)n3)n2)cc1	0	0	-89	0	0
Cc1ccc(NC(=O)CCCc2nc3ccccc3c(=O)[nH]2)c(Cl)c1	0	0	-	-	-
Cc1ccc(C(=O)N/N=C\c2ccc([N+](=O)[O-])s2)cn1	0	0	0	0	0
COc1ccc(N(CC(=O)NC2CCCCC2)C(=O)c2ccc(C)s2)cc1OC	0	0	0	-	71
O=C(NCC1CCOCC1)c1ccc2nc(Cc3cccc(Cl)c3)oc2c1	0	0	0	-	54
CC(C)(C)Cc1nnc(NS(=O)(=O)c2ccc(F)cc2)s1	0	0	-53	0	0
Cc1ccc(NC(=O)c2cc(-c3ccco3)on2)cc1	0	0	0	0	0
CCNC(=S)N(Cc1ccco1)Cc1cc2cc3c(cc2[nH]c1=O)OCCO3	0	0	0	0	62
O=[N+]([O-])c1ccc(O)c(Nc2c([N+](=O)[O-])ccc3nonc23)c1	0	0	0	-	0
Cn1c(=O)oc2cc(S(=O)(=O)Nc3ccc4c(c3)OCCO4)ccc21	0	0	0	0	0
O=C(Nc1cccs1)Nc1ccc(Br)cc1F	0	0	0	0	60
Nc1ncnc2c1ncn2[C@@H]1O[C@H](C(=O)N[C@H]2c3ccccc3C[C@H]2O)[C@@H](O)[C@H]1O	-	0	-	-	-
CCOc1ccc(-c2nnc(SCc3nc4ccccc4[nH]3)n2N)cc1	0	0	0	0	63
COc1ccc(C2Nc3ccccc3C(=O)N2Cc2ccco2)cc1COc1ccccc1F (centres undefined)	0	0	0	0	76.0
CN(C)CCCN1C(=O)c2cccc3cccc(c23)C1=O	0	0	0	-	0
CC1(Br)C(Sc2ccccc2[N+](=O)[O-])=Nc2ccccc21 (centres undefined)	-	0	-	-	-
NC1=NC(c2cn[nH]c2-c2cccc(F)c2)n2c(nc3ccccc32)N1 (centres undefined)	0	0	-74.5	0	0
CCSC1(SCC)N=C(N)C2(C#N)C(c3ccc(OC)c(OC)c3OC)C12C#N (centres undefined)	0	0	0	-	198
CCOc1ccccc1C(=O)Nc1ccc(C(=O)c2ccccc2)cc1	0	0	0	-	0
C=CCN(C(=O)CCc1ccccc1OC)c1nc(-c2ccc(S(C)(=O)=O)cc2)cs1	0	0	0	-	58
COc1ccc(C(=O)O)cc1S(=O)(=O)Nc1ccc(Oc2ccccc2)cc1	0	0	-	-	-
CC(=O)N(c1nnc(-c2ccc(C)cc2)s1)C1CCCC1	0	0	0	-	0
SMILES	TLR9-MyD88 block	NOD2 RIPK2 PPI	HSF1 inh	TLR4 MyD88 comp	HSF-1 act
O=C(CN1C(=O)C2C3C=CC(C3)C2C1=O)OCC(=O)c1ccc(Br)cc1 (centres undefined)	0	0	-60	-	0
CCCCCN(C(=O)CCC(=O)OCC(=O)c1ccc(C(C)(C)C)cc1)c1c(N)n(CCCC)c(=O)[nH]c1=O	0	0	0	-	75.7
Fc1c(F)c(F)c(CSc2nc3ccccc3[nH]2)c(F)c1F	0	0	0	0	56.1
COc1ccc(/C=N/Nc2ccc([N+](=O)[O-])cc2)cc1Cn1cc([N+](=O)[O-])cn1	0	0	0	0	0
CC(C)C1Cc2[nH][nH]c(=O)c2C(C2CC2)O1 (centres undefined)	-	0	-	-	-
Cc1ccc(S(=O)(=O)NCCC(=O)NNC(=O)COc2ccccc2Cl)cc1C	0	0	-	-	-
COc1ccc(-c2cc(-c3cc(OC)ccc3O)[nH]n2)cc1	0	0	0	0	0
